Assay results as given in PubChem BioAssay (NCI).
The panel holds about 79,000 compounds, 15% with a hit somewhere; the sample as a whole holds those more often. Activity calls are given as the source filed them. No stated cut-off is given here; in the data, active means growth inhibition above about 70%; inactive means the rest.

How the values were obtained:
[1] = NCI Yeast Anticancer Drug Screen. Data for the rad52 strain (AID 147);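 further: 0% = growth of vehicle-treated control cultures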; settings: S. cerevisiae rad52 mutant growth inhibition, active compounds read high
Outline: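 Here a repair-compromised yeast strain receives each compound; its growth is then quantified and normalised to vehicle-only controls.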

[2] = NCI Yeast Anticancer Drug Screen. Data for the wt1 strain (AID 149);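 further: 0% = growth of vehicle-treated wt1 cultures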; settings: S. cerevisiae wt1 strain (SPY 50644) growth inhibition, active compounds read high
Outline: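 Measured: growth of wt1 yeast under compound versus vehicle treatment, reported as inhibition.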

[3] = NCI Yeast Anticancer Drug Screen. Data for the rad50EPP+ strain (AID 151);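 further: 0% = growth of vehicle-treated control cultures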; settings: S. cerevisiae rad50 mutant strain, active compounds read high
Outline: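 Read-out is yeast growth inhibition relative to vehicle; cells used were the rad50EPP+ strain.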

[4] = NCI Yeast Anticancer Drug Screen. Data for the mgt1 strain (AID 153); settings: S. cerevisiae mgt1 mutant growth inhibition, active compounds read high
Outline: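 Measured: inhibition of mgt1 yeast growth by compound, normalized to vehicle-treated cultures.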

[5] = NCI Yeast Anticancer Drug Screen. Data for the rad50 strain (AID 155);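 further: 0% = growth of vehicle-only cultures of the same strain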; settings: S. cerevisiae rad50 strain growth inhibition, active compounds read high
Outline: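 Growth of the mutant yeast was measured after compound exposure and referenced to vehicle-treated cultures.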

[6] = NCI Yeast Anticancer Drug Screen. Data for the mec2-1 strain (AID 157); settings: S. cerevisiae mec2-1 strain, active compounds read high
Outline: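 Using mec2-1 yeast: add compound, measure growth, express inhibition versus vehicle-treated cultures.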

[7] = NCI Yeast Anticancer Drug Screen. Data for the rad14 strain (AID 159);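 further: 0% = growth of vehicle-treated control cultures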; settings: S. cerevisiae rad14 strain growth inhibition, active compounds read high
Outline: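 Here, inhibition of yeast growth was measured after compound exposure, using a strain with a genetic defect in DNA damage repair and vehicle-treated cultures as the reference.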

[8] = NCI Yeast Anticancer Drug Screen. Data for the sgs1 mgt1 strain (AID 161);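 further: 0% = growth of cultures given vehicle only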; settings: S. cerevisiae sgs1 mgt1 strain, active compounds read high
Outline: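 Percent growth inhibition was derived by comparing compound-exposed mutant yeast with vehicle-exposed cultures. The strain carries alterations in DNA damage repair.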

[9] = NCI Yeast Anticancer Drug Screen. Data for the CLN2oe strain (AID 163);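 further: 0% = growth of vehicle-only control cultures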; settings: S. cerevisiae CLN2oe strain, active compounds read high
Outline: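 Whole-cell yeast growth assay. A strain engineered for altered cell-cycle control received compound, and inhibition relative to vehicle-treated cultures was recorded.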

[10] = NCI Yeast Anticancer Drug Screen. Data for the cln2 rad14 strain (AID 165);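 further: 0% = growth equal to vehicle treated cultures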; settings: S. cerevisiae cln2 rad14 strain, active compounds read high
Outline: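 Yeast strain cln2 rad14, bearing defects in cell cycle control and DNA repair, serves as the test system; values reflect growth inhibition compared with vehicle.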

[11] = NCI Yeast Anticancer Drug Screen. Data for the bub3 strain (AID 167); settings: S. cerevisiae bub3 mutant strain, active compounds read high
Outline: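 Whole-cell yeast assay. The mutant strain was incubated with compounds, and growth inhibition was determined by comparison with vehicle-treated cells.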

[12] = NCI Yeast Anticancer Drug Screen. Data for the wt2 strain (AID 169);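 further: 0% = growth of vehicle-treated yeast cultures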; settings: S. cerevisiae wt2 strain growth inhibition, active compounds read high
Outline: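 Treated yeast vs. vehicle-treated yeast: growth inhibition determined.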

[13] = NCI Yeast Anticancer Drug Screen. Data for the mlh1 strain (AID 171);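 further: 0% = growth of vehicle-treated control cultures of the same strain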; settings: S. cerevisiae mlh1 strain growth inhibition, active compounds read high
Outline: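 A yeast strain with a defined genetic lesion serves as the test organism. Cultures receive compound or vehicle, and growth is measured.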

[14] = NCI Yeast Anticancer Drug Screen. Data for the sgs1 strain (AID 173);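 further: 0% = growth of vehicle-only control cultures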; settings: S. cerevisiae sgs1 mutant, active compounds read high
Outline: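 A genetically defined yeast mutant is incubated with the test compound, and its growth is compared to that of the same strain given vehicle.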

[15] = NCI Yeast Anticancer Drug Screen. Data for the mlh1 rad18 strain (AID 175); settings: S. cerevisiae mlh1 rad18 strain growth inhibition, active compounds read high
Outline: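 Steps: expose repair-defective yeast to compound; measure growth; express inhibition against vehicle-treated controls.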

[16] = NCI Yeast Anticancer Drug Screen. Data for the rad18 strain (AID 177); settings: S. cerevisiae rad18 mutant growth inhibition, active compounds read high
Outline: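 Measured value is growth inhibition of a yeast strain bearing a DNA repair alteration, referenced to vehicle-treated cells.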

[17] = at 5.0 µM (retest, dose inferred, filed as 0.5)
[18] = at 50.0 µM (retest, dose inferred, filed as 5.0)

Measured: growth inhibition

O=C1SS(=O)c2ccccc21 (stereo unspecified)
inactive: [1]; at 1.2 µM 11% | [1]; at 3.7 µM 6% | [1]; at 11.0 µM 8% | [1]; at 33.0 µM 25% | [2]; at 1.2 µM -5% | [2]; at 3.7 µM -2% | [2]; at 11.0 µM 12% | [2]; at 33.0 µM -5% | [2]; at 100.0 µM 67% | [3]; at 1.2 µM 7% | [3]; at 3.7 µM 5% | [3]; at 11.0 µM 7% | [3]; at 33.0 µM 23% | [3]; at 100.0 µM 65% | [4]; at 1.2 µM 9% | [4]; at 3.7 µM 12% | [4]; at 11.0 µM 12% | [4]; at 33.0 µM 42% | [5]; at 1.2 µM 5% | [5]; at 3.7 µM 0% | [5]; [17] 32% | [5]; at 11.0 µM 2% | [5]; at 33.0 µM 26% | [5]; at 50.0 µM 34.1% | [6]; at 1.2 µM 5% | [6]; at 3.7 µM 18% | [6]; [17] 27% | [6]; at 11.0 µM -3% | [6]; at 33.0 µM 13% | [6]; at 50.0 µM 44.1% | [7]; at 1.2 µM -11% | [7]; at 3.7 µM -3% | [7]; at 11.0 µM -17% | [7]; at 33.0 µM -4% | [7]; at 100.0 µM 61% | [8]; [17] 34% | [8]; at 50.0 µM 50% | [9]; at 1.2 µM 7% | [9]; at 3.7 µM 13% | [9]; at 11.0 µM 17% | [9]; at 33.0 µM 24% | [9]; at 100.0 µM 57% | [10]; [17] 11% | [10]; [18] 38% | [10]; at 50.0 µM 5.75% | [11]; at 1.2 µM -5% | [11]; at 3.7 µM 2% | [11]; [17] 24% | [11]; at 11.0 µM -5% | [11]; at 33.0 µM 0% | [11]; at 50.0 µM 40.3% | [12]; at 1.2 µM 7% | [12]; at 3.7 µM 8% | [12]; at 11.0 µM 8% | [12]; at 33.0 µM 17% | [12]; at 100.0 µM 66% | [13]; at 1.2 µM 6% | [13]; at 3.7 µM 20% | [13]; at 11.0 µM 17% | [13]; at 33.0 µM 24% | [13]; at 100.0 µM 68% | [14]; at 1.2 µM -7% | [14]; at 3.7 µM 5% | [14]; at 11.0 µM 8% | [14]; at 33.0 µM 21% | [14]; at 100.0 µM 39% | [15]; [17] 57% | [15]; at 50.0 µM 0% | [16]; at 1.2 µM 13% | [16]; at 3.7 µM 15% | [16]; at 11.0 µM 15% | [16]; at 33.0 µM 39%
active: [1]; at 100.0 µM 76% | [4]; at 100.0 µM 83% | [5]; [18] 89% | [5]; at 100.0 µM 79% | [6]; [18] 99% | [6]; at 100.0 µM 83% | [8]; [18] 85% | [11]; [18] 96% | [11]; at 100.0 µM 89% | [15]; [18] 95% | [16]; at 100.0 µM 90%

O=C1c2ccccc2C(=O)c2sc(Nc3ccccc3Cl)nc21
active: [1]; at 11.0 µM 90% | [1]; at 33.0 µM 99% | [1]; at 100.0 µM 98% | [2]; at 33.0 µM 99% | [2]; at 100.0 µM 98% | [3]; at 11.0 µM 94% | [3]; at 33.0 µM 99% | [3]; at 100.0 µM 98% | [4]; at 11.0 µM 96% | [4]; at 33.0 µM 99% | [4]; at 100.0 µM 98% | [5]; [17] 87% | [5]; at 11.0 µM 78% | [5]; at 33.0 µM 98% | [5]; [18] 99% | [5]; at 50.0 µM 89.6% | [5]; at 100.0 µM 96% | [6]; [17] 97% | [6]; at 11.0 µM 99% | [6]; at 33.0 µM 99% | [6]; [18] 99% | [6]; at 50.0 µM 91.2% | [6]; at 100.0 µM 98% | [7]; at 11.0 µM 96% | [7]; at 33.0 µM 99% | [7]; at 100.0 µM 98% | [8]; [17] 100% | [8]; [18] 100% | [8]; at 50.0 µM 93.7% | [9]; at 11.0 µM 94% | [9]; at 33.0 µM 99% | [9]; at 100.0 µM 98% | [10]; [18] 99% | [10]; at 50.0 µM 91.3% | [11]; [17] 99% | [11]; at 11.0 µM 97% | [11]; at 33.0 µM 99% | [11]; [18] 99% | [11]; at 50.0 µM 90.1% | [11]; at 100.0 µM 97% | [12]; at 3.7 µM 77% | [12]; at 11.0 µM 99% | [12]; at 33.0 µM 99% | [12]; at 100.0 µM 98% | [13]; at 11.0 µM 94% | [13]; at 33.0 µM 99% | [13]; at 100.0 µM 97% | [14]; at 11.0 µM 82% | [14]; at 33.0 µM 99% | [14]; at 100.0 µM 97% | [15]; [17] 96% | [15]; [18] 99% | [15]; at 50.0 µM 85.8% | [16]; at 11.0 µM 83% | [16]; at 33.0 µM 99% | [16]; at 100.0 µM 97%
inactive: [1]; at 1.2 µM -11% | [1]; at 3.7 µM 42% | [2]; at 1.2 µM -17% | [2]; at 3.7 µM 13% | [2]; at 11.0 µM 58% | [3]; at 1.2 µM -37% | [3]; at 3.7 µM 27% | [4]; at 1.2 µM -13% | [4]; at 3.7 µM 19% | [5]; at 1.2 µM -1% | [5]; at 3.7 µM 13% | [6]; at 1.2 µM -13% | [6]; at 3.7 µM 32% | [7]; at 1.2 µM -19% | [7]; at 3.7 µM 26% | [9]; at 1.2 µM 3% | [9]; at 3.7 µM 47% | [10]; [17] 57% | [11]; at 1.2 µM -4% | [11]; at 3.7 µM 54% | [12]; at 1.2 µM 1% | [13]; at 1.2 µM -30% | [13]; at 3.7 µM -6% | [14]; at 1.2 µM -6% | [14]; at 3.7 µM 16% | [16]; at 1.2 µM -14% | [16]; at 3.7 µM 25%
